{"source": "the supplement of paper PMC3334620", "note": "The full ranking holds about 33,000 sequences; the median of “E-score (-0.5 to 0.5)” is about -0.0034, and the highest 2% start at about 0.25. This is one part of a sample in which the highest values are shown more often than they occur."}
{"molecular_target": "T1, Yap3 (UniProt P38749)", "T1 sequence": "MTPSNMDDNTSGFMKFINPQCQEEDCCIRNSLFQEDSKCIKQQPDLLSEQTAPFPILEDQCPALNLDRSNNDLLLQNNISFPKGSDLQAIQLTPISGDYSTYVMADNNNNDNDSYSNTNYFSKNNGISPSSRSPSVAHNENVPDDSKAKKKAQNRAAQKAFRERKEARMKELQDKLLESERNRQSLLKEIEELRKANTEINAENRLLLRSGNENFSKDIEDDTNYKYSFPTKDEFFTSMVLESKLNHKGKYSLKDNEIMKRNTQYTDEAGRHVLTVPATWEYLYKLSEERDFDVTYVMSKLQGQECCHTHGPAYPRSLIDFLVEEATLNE", "experiment": "PBM E-score (8-mer binding enrichment) (E-score (-0.5 to 0.5)); higher = stronger / more preferred TF binding", "details": "protein concentration: 100 nM; construct: GST-full length", "summary_of_the_method": "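Yeast transcription factors carrying a GST tag, as full-length proteins or DNA-binding domains, were produced by PURExpress in vitro transcription/translation. About 100-200 nM protein was applied to universal all-10-mer Agilent arrays, double-stranded by primer extension on fresh or once-stripped slides. Bound protein was detected with fluorescent anti-GST, and scans were normalised with masliner. The Universal PBM Analysis Suite gave each ungapped eight-base word, pooled with its reverse complement, an E-score, a modified Wilcoxon-Mann-Whitney statistic.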"}
{"sequence": "AATTTAAA", "PBM E-score": 0.171}
{"sequence": "CTTTTAAC", "PBM E-score": 0.0122}
{"sequence": "CGCTAACA", "PBM E-score": 0.118}
{"sequence": "ACAATTTA", "PBM E-score": 0.193}
{"sequence": "ACTTCCGG", "PBM E-score": 0.0969}
{"sequence": "GTTAGTTA", "PBM E-score": 0.169}
{"sequence": "CAAGGGAC", "PBM E-score": -0.0565}
{"sequence": "ACAAAAAG", "PBM E-score": 0.239}
{"sequence": "CACATTAC", "PBM E-score": 0.276}
{"sequence": "AGCTTGAC", "PBM E-score": -0.0896}
{"sequence": "ACAAGTTA", "PBM E-score": 0.16}
{"sequence": "CGGGTGGC", "PBM E-score": -0.289}
{"sequence": "ACGAACCC", "PBM E-score": -0.133}
{"sequence": "AGCAATTC", "PBM E-score": 0.134}
{"sequence": "AAGCGGAC", "PBM E-score": -0.025}
{"sequence": "TACTAATA", "PBM E-score": 0.267}
{"sequence": "AATAATAT", "PBM E-score": 0.337}
{"sequence": "GTTTCATA", "PBM E-score": 0.0741}
{"sequence": "CCTGGATA", "PBM E-score": -0.231}
{"sequence": "AGTGCATC", "PBM E-score": -0.0272}
{"sequence": "CGGCAGAA", "PBM E-score": 0.124}
{"sequence": "CGCCAACC", "PBM E-score": -0.193}
{"sequence": "ATTATTCC", "PBM E-score": 0.248}
{"sequence": "CGCTAATA", "PBM E-score": 0.0177}
{"sequence": "AGAAATGA", "PBM E-score": 0.0784}
{"sequence": "CTTGAATA", "PBM E-score": 0.113}
{"sequence": "AAATGTGC", "PBM E-score": 0.197}
{"sequence": "ACAAATAA", "PBM E-score": 0.225}
{"sequence": "CTCGCGAC", "PBM E-score": 0.068}
{"sequence": "CTATAAGA", "PBM E-score": 0.182}
{"sequence": "CACATTGC", "PBM E-score": 0.0928}
{"sequence": "CATTTCCC", "PBM E-score": 0.293}
{"sequence": "GCTCCTCC", "PBM E-score": -0.294}
{"sequence": "AGAACGCC", "PBM E-score": -0.109}
{"sequence": "ACAATACG", "PBM E-score": 0.0668}
{"sequence": "GTAATAAC", "PBM E-score": 0.188}
{"sequence": "CTCGACGC", "PBM E-score": 0.0226}
{"sequence": "GGATAATA", "PBM E-score": 0.0461}
{"sequence": "GAAGAGCA", "PBM E-score": -0.258}
{"sequence": "AATGCCAG", "PBM E-score": -0.00344}
{"sequence": "AACCTAAA", "PBM E-score": 0.142}
{"sequence": "ATATTGAC", "PBM E-score": 0.069}
{"sequence": "CTAACACA", "PBM E-score": 0.146}
{"sequence": "CAGACAAC", "PBM E-score": 0.0898}
{"sequence": "GTTACGAA", "PBM E-score": 0.181}
{"sequence": "CTAAATTA", "PBM E-score": 0.212}
{"sequence": "TGTTCTAA", "PBM E-score": 0.256}
{"sequence": "ATCATAAT", "PBM E-score": 0.293}
{"sequence": "CTATCATA", "PBM E-score": 0.12}
{"sequence": "TAGTATGA", "PBM E-score": 0.255}
{"sequence": "GTAAATAA", "PBM E-score": 0.267}
{"sequence": "ATTATATA", "PBM E-score": 0.3}
{"sequence": "ATTTCATA", "PBM E-score": 0.239}
{"sequence": "AGTAGAAG", "PBM E-score": 0.0935}
{"sequence": "CCTAATGA", "PBM E-score": 0.128}
{"sequence": "TATATTCA", "PBM E-score": 0.259}
{"sequence": "AGAATGCC", "PBM E-score": -0.00977}
{"sequence": "ATATAATA", "PBM E-score": 0.299}
{"sequence": "CTCTCGGA", "PBM E-score": 0.00281}
{"sequence": "ACTCTAGA", "PBM E-score": 0.0228}
{"sequence": "AATAAAGA", "PBM E-score": 0.156}
{"sequence": "AAGTATAC", "PBM E-score": 0.266}
{"sequence": "AATATTTA", "PBM E-score": 0.295}
{"sequence": "CACAACTG", "PBM E-score": -0.0612}
{"sequence": "GATATGCC", "PBM E-score": -0.0864}
{"sequence": "AGCGCTTA", "PBM E-score": 0.0641}
{"sequence": "CGATGGGC", "PBM E-score": -0.18}
{"sequence": "GAAGGCAC", "PBM E-score": -0.128}
{"sequence": "ACTGAAAC", "PBM E-score": 0.27}
{"sequence": "ATACATAC", "PBM E-score": 0.0937}
{"sequence": "CCATAATA", "PBM E-score": 0.214}
{"sequence": "AATAAAGG", "PBM E-score": -0.0245}
{"sequence": "ATACATAT", "PBM E-score": 0.286}
{"sequence": "AAGAGATT", "PBM E-score": 0.0728}
{"sequence": "TCGGAAAA", "PBM E-score": 0.275}
{"sequence": "GTTAGTCA", "PBM E-score": 0.33}
{"sequence": "CTGTGTTA", "PBM E-score": 0.162}
{"sequence": "CCAGATAG", "PBM E-score": -0.0894}
{"sequence": "ACGCACCC", "PBM E-score": -0.243}
{"sequence": "ATACCATC", "PBM E-score": 0.119}
{"sequence": "ACATAACC", "PBM E-score": 0.0973}
{"sequence": "ATGTTGCA", "PBM E-score": 0.0661}
{"sequence": "AGTAGTGG", "PBM E-score": 0.0946}
{"sequence": "AACGTAAC", "PBM E-score": 0.201}
{"sequence": "ATTCTGGA", "PBM E-score": 0.132}
{"sequence": "AATCGAAC", "PBM E-score": 0.107}
